# Measurements taken from PubChem BioAssay (NCATS).
# Several values for one entry are separate records, joined by “and”; a condition that tells them apart may be missing. Identical values can stand only once. Inconclusive results are not listed. Where a structure was tested more than once in an assay, its records may differ in their call. Activity calls are given as the source filed them. Unless noted, the call rests on the fitted dose curve; in most records, active means well fitted curve in the direction sought with a large enough effect; inconclusive means small, poorly fitted or top-dose-only effect, or another doubt; inactive means no such curve, though single readings can be large; an effect the other way counts as inactive or inconclusive.
# Tests used:
# AS120 = test: qHTS profiling for inhibitors of Plasmodium falciparum proliferation (AID 504749);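 further: 0% = DMSO vehicle and full inhibition = artemisinin control; nearly all actives have a fitted effect of over 60% in size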; conditions: P. falciparum in erythrocytes, SYBR Green DNA, 72 h; series mostly up to 28.7 µM
# Method in brief: (§1)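 P. falciparum-infected erythrocytes (0.3% parasitemia, 2.5% hematocrit) incubated with compound 72 h at 37 C, 5% CO2. Parasite DNA detected by SYBR Green after lysis, overnight at room temperature; normalised to 0.29 uM artemisinin and DMSO.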
# ATS189 = test: as above; conditions: P. falciparum in erythrocytes, SYBR Green DNA, 72 h; series mostly up to 28.7 µM
# Method in brief: as §1
# PC49 = test: as above; conditions: P. falciparum in erythrocytes, SYBR Green DNA, 72 h; series mostly up to 28.7 µM
# Method in brief: as §1
# [1] = Cell Viability - BJ (AID 421; calls by dose curve;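 further: potency means the concentration at half of the fitted maximal effect; cells exposed to compound for 40 hours at 37 °C before readout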); conditions: BJ fibroblast viability, qHTS
# Method in brief: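 Quantitative HTS: ATP depletion in BJ cells after 40 hr compound exposure in complete culture medium, detected with CellTiter-Glo; AC50 from standard Hill fits.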
# [2] = Cell Viability - MRC5 (AID 434; calls by dose curve;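 further: potency means the concentration at half of the fitted maximal effect; potency reflects cytotoxicity seen as loss of intracellular ATP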); conditions: MRC5 lung fibroblast viability, qHTS
# Method in brief: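 MRC5 normal human lung fibroblasts, 1500 cells/well, exposed to compound for 40 hr at 37 C. Cellular ATP was read by CellTiter-Glo luminescence; data normalized to DMSO and 100 uM tamoxifen, with AC50 from Hill fits.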
# [3] = Cell Viability - SK-N-SH (AID 435; calls by dose curve;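 further: potency means the concentration at half of the fitted maximal effect; compound exposure lasted 40 h at 37 °C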); conditions: SK-N-SH neuroblastoma cell viability qHTS
# Method in brief: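 Cells seeded at 1500 per well and incubated 5 hr at 37 °C. Compound added, then 40 hr at 37 °C. CellTiter-Glo added, 20 min at room temperature, luminescence read.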
# [4] = Cell Viability - N2a (AID 540); conditions: N2a mouse neuroblastoma cell viability; at 92.2 µM (top of the series);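 further: plate controls were DMSO alone for no effect and tamoxifen control for full effect; nearly all actives have a fitted effect of over 45% in size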
# Method in brief: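 Mouse neuroblastoma N2a cells, 1500/well, exposed to compounds 40 h at 37 °C in complete medium. Viability measured as cellular ATP by CellTiter-Glo luminescence; AC50 from Hill fits of concentration-response.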
# [5] = MultiTox-Fluor Cytotoxicity Assay - LYMP1-003 - Dead Cells (AID 961);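 further: 0% = DMSO and 100% = tetraoctylammonium bromide; nearly all actives have a fitted effect of over 70% in size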
# Method in brief: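 Acute toxicity is scored as increased dead-cell protease activity in human lymphoblastoid LYMP1-003 cells after 16 h compound exposure in complete culture medium. Activity is normalized to DMSO basal and 15 uM tetraoctylammonium bromide as full response.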
# [6] = Cell Viability - LYMP2-003 (AID 965);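 further: cells exposed to compounds for 24 h before reading; 0% = DMSO only and full effect = 92 µM tetraoctylammonium bromide; nearly all actives have a fitted effect of over 50% in size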
# Method in brief: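 Acute cytotoxicity is scored as a concentration-dependent drop in intracellular ATP, measured by luciferase luminescence in human lymphoblastoid cells treated for 24 hours at 37 C. AC50 values derive from Hill-equation modelling.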
# [7] = Cell Viability - LYMP2-009 (AID 968);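 further: cells exposed to compound for 24 h at 37 °C; 0% = DMSO alone and the full-kill end = tetraoctylammonium bromide at 92 µM; nearly all actives have a fitted effect of over 55% in size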
# [8] = Cell Viability - LYMP2-019 (AID 973);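 further: cells exposed to compound for 24 h at 37 °C; 0% = DMSO alone and full effect = 92 µM tetraoctylammonium bromide; nearly all actives have a fitted effect of over 55% in size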
# Method in brief: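 Human lymphoblastoid LYMP2-019 cells (2500/well) preincubated 5 h at 37 C, then treated 24 h at 37 C in complete medium. Viability by CellTiter-Glo ATP luminescence after 30 min at room temperature; AC50 from Hill fits.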
# [9] = Cell Viability - LYMP2-007 (AID 979);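 further: cells exposed to compound for 24 h before reading; 0% = DMSO only and the negative end = 92 µM tetraoctylammonium bromide; nearly all actives have a fitted effect of over 60% in size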
# Method in brief: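 Human lymphoblastoid LYMP2-007 cells (2500/well) preincubated 5 h at 37 C, then treated 24 h at 37 C in complete medium. Viability by CellTiter-Glo ATP luminescence after 30 min at room temperature; AC50 from Hill fits.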
# [10] = target: Thyroid hormone receptor beta (Homo sapiens) (UniProt P10828); test: qHTS assay for small molecule agonists of thyroid hormone receptor beta signaling (AID 588545; calls by dose curve)
# Chain of Thyroid hormone receptor beta (Homo sapiens) (P10828 whole entry, looked up): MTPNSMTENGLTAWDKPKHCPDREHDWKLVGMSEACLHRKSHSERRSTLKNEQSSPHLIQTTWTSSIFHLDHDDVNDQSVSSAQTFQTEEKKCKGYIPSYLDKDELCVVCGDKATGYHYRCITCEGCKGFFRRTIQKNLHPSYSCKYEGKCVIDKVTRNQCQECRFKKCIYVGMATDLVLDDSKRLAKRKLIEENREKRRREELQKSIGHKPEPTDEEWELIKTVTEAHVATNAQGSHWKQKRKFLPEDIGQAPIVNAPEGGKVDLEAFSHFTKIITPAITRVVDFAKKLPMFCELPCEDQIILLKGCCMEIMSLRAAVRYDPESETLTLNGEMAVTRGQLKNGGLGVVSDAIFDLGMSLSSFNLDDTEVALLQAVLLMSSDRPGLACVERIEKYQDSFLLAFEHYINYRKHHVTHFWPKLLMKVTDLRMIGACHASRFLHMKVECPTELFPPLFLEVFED
# Method in brief: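 Cells (2500/well) were seeded, incubated 4 hrs at 37 C, dosed with a compound series, incubated 18 hrs, loaded with CCF4 dye for 2 hrs at RT, then read for fluorescence. Data were scaled between DMSO (0%) and 10 nM T3 (100%).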
# [11] = qHTS assay for small molecule antagonists of retinoid X receptor alpha signaling (AID 588546); conditions: HEK293T RXRa-UAS-bla, beta-lactamase ratio, antagonist mode; measured here: W530 green channel, cytotoxicity proxy;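 further: cells stimulated with 9-cis-retinoic acid as agonist; on the % scale 0 is the no-effect control and ±100 the full control effect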
# Method in brief: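 Beta-lactamase reporter inhibition, read as CCF4 fluorescence ratio (ex 405, em 460/530 nm) after 2 h at RT. HEK293T UAS-bla cells, 2500/well, were stimulated with 9-cis-RA at 500 or 100 nM final alongside test compound for 18 h at 37 C.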
# [12] = qHTS assay for small molecule activators of the p53 signaling pathway (AID 651743; active means well fitted activation curve with a large enough effect in the signal ratio, not every such curve was filed as active; the % refers to the signal ratio; further: % of control where 0% means no effect); conditions: HCT-116 p53RE-bla, beta-lactamase FRET ratio, 16 h; activation: stronger effect = higher value
# Method in brief: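 p53RE-bla HCT-116 cells carrying a beta-lactamase reporter under p53 response elements were exposed to compounds for 16 hours at 37 C. Reporter activity read as fluorescence after 2 hours at room temperature with LiveBLAzer B/G FRET substrate.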
# [13] = qHTS assay for small molecule activators of the nuclear factor-kappa B (NF-kB) signaling pathway (AID 651749; active means well fitted activation curve with a large enough effect in the signal ratio; the % refers to the signal ratio; further: % of control where 0% means no effect); conditions: NF-kB-bla ME-180 cells, beta-lactamase FRET ratio, 16 h; activation: stronger effect = higher value
# Method in brief: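 NF-kB-bla ME-180 cells carrying a beta-lactamase reporter under an NF-kB response element, 2,000 cells/well, exposed to compound for 16 hr at 37C; FRET-based beta-lactamase fluorescence read-out of pathway activation.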
# [14] = qHTS assay for environmental chemicals that activate the Aryl hydrocarbon Receptor (AhR) signaling pathway (AID 651777); conditions: 1A2-DRE human hepatoma cells, luciferase, 24 h; activation: stronger effect = higher value; further: nearly all actives have a fitted effect of over 15% in size; further: potency means the concentration at half of the fitted maximal effect; on activation: % of control where 0% means no effect
# Method in brief: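 Quantitative HTS in stably transfected human liver-derived cells whose luciferase gene sits downstream of the CYP1A2 promoter and dioxin response element. After 24 hr exposure at 37 C, One-Glo luminescence was measured.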
# [15] = target: Peroxisome proliferator-activated receptor alpha (Homo sapiens) (UniProt Q07869); test: qHTS assay for small molecule agonists of the peroxisome proliferator-activated receptor alpha (PPARalpha) signaling pathway (AID 651778); conditions: PathHunter PPARalpha complementation, chemiluminescence, 6 h; stronger effect = higher value; further: % of control where 0% means no effect
# Chain of Peroxisome proliferator-activated receptor alpha (Homo sapiens) (Q07869 whole entry, looked up, the tested form may be a part): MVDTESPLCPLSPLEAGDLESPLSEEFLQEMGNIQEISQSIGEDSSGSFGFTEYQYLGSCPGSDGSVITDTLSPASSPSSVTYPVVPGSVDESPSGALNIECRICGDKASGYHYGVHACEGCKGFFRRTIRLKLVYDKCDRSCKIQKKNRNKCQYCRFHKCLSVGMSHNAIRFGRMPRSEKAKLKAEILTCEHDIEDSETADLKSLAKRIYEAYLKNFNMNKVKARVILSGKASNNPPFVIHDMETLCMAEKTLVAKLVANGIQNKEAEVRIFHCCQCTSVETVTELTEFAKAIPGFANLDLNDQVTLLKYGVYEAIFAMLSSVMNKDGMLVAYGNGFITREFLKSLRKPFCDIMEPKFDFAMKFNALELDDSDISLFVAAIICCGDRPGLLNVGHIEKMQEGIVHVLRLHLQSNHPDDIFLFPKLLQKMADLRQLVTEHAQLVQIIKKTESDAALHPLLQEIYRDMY
# Method in brief: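 Enzyme-fragment complementation assay in which ligand-bound PPARalpha translocates and forms an active enzyme that generates chemiluminescence. Cells were plated overnight, exposed to compound for 6 hr at 37 C, and then given detection reagent for 60 min at room temperature.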
# [16] = qHTS assay for small molecule agonists of the antioxidant response element (ARE) signaling pathway measured by Nrf2-dependant transcriptional activity (AID 720636; active means well fitted curve in the direction sought with a large enough effect in the repeat runs; an effect the other way counts as inactive or inconclusive; further: % of control where 0% means no effect)
# Method in brief: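 Quantitative HTS format in HepG2 cells stably expressing an ARE-luciferase reporter; 16 hr compound treatment at 37 C, luciferase signal detected with ONE-Glo.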
# [17] = S16 Schwann cell PMP22 intronic element firefly luciferase assay (AID 624032); further: nearly all actives have a fitted effect of over 30% in size; further: potency means the concentration at half of the fitted maximal effect
# Method in brief: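 Rat S16 Schwann cells stably carrying firefly luciferase driven by a PMP22 intronic element, in 10% FBS, treated 24 h at 37 C. ONE-Glo luminescence normalized to PTC124 control and DMSO (0%); curves classed by r2, magnitude and activity.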
compound,measurement,setting,value
C[C@]12CC[C@H](O)CC1=CCC1C2CC[C@]2(C)C(=O)CC[C@@H]12 (some centres not stated),Potency,AS120,inactive
same,Potency,ATS189,inactive
same,Potency,PC49,inactive
ClC(Cl)=C(c1ccc(Cl)cc1)c1ccc(Cl)cc1,Potency,[1],> 92 µM (inactive)
same,Potency,[2],> 92 µM (inactive)
same,Potency,[3],> 92 µM (inactive)
same,"activity change, negative = cytotoxicity",[4],-14.6% (inactive)
same,Potency,[5],inactive
same,Potency,[6],inactive
same,Potency,[7],inactive
same,Potency,[8],inactive
same,Potency,[9],inactive
same,outcome,[10],inactive
same,max response,[11],-0.142% and -15.3%
same,activation,[12],-3.15% (inactive) and -5.84% (inactive) and 6.09% (inactive)
same,activation,[13],0.128% (inactive) and -1.11% (inactive) and 0.0255% (inactive)
same,activation,[14],0.0823% (inactive) and 0.597% (inactive) and 0.112% (inactive)
same,max response,[15],21.8% (inactive) and 11.7% (inactive) and 4.05% (inactive)
same,outcome,[16],inactive
CCNc1nc(Cl)nc(NC(C)C)n1,Potency,[1],> 92 µM (inactive)
same,Potency,[2],> 92 µM (inactive)
same,Potency,[3],> 92 µM (inactive)
same,"activity change, negative = cytotoxicity",[4],-4.9% (inactive)
same,Potency,[5],inactive
same,Potency,[6],inactive
same,Potency,[7],inactive
same,Potency,[8],inactive
same,Potency,[9],inactive
same,outcome,[10],inactive
same,max response,[11],3.95% and -7.9%
same,activation,[12],-2.86% (inactive) and -1.26% (inactive)
same,activation,[13],-0.0541% (inactive) and -0.0593% (inactive)
same,activation,[14],-0.785% (inactive) and 0.245% (inactive)
same,max response,[15],3.27% (inactive) and 0.807% (inactive)
same,outcome,[16],inactive
C=CCc1ccc2c(c1)OCO2,Potency,[1],> 92 µM (inactive)
same,Potency,[2],> 92 µM (inactive)
same,Potency,[3],> 92 µM (inactive)
same,"activity change, negative = cytotoxicity",[4],-3.41% (inactive)
same,Potency,[5],inactive
same,Potency,[6],inactive
same,Potency,[7],inactive
same,Potency,[8],inactive
same,Potency,[9],inactive
same,outcome,[10],inactive
same,max response,[11],-5.37%
same,activation,[12],-1.35% (inactive)
same,activation,[13],-0.401% (inactive)
same,max response,[15],-3.48% (inactive)
same,outcome,[16],inactive
O=C(O)COc1ccc(Cl)cc1Cl,Potency,[1],> 92 µM (inactive)
same,Potency,[2],> 92 µM (inactive)
same,Potency,[3],> 92 µM (inactive)
same,"activity change, negative = cytotoxicity",[4],9.64% (inactive) and 3.72% (inactive)
same,Potency,[5],inactive
same,Potency,[6],inactive
same,Potency,[7],inactive
same,Potency,[8],inactive
same,Potency,[9],inactive
same,activation,[12],-2.21% (inactive) [middle of 4 runs]
same,max response,[15],0.368% (inactive) [middle of 4 runs]
same,outcome,[16],inactive
CC(C)C[C@H]1C(=O)N2CCCC2[C@]2(O)O[C@](NC(=O)[C@@H]3C=C4c5cccc6[nH]c(Br)c(c56)C[C@H]4N(C)C3)(C(C)C)C(=O)N12 (some centres not stated),Potency,[17],8.09 µM (active)
CNC(=O)O/N=C/C(C)(C)SC,Potency,[1],> 92 µM (inactive)
same,Potency,[2],> 92 µM (inactive)
same,Potency,[3],> 92 µM (inactive)
same,"activity change, negative = cytotoxicity",[4],-2.66% (inactive)
same,Potency,[5],inactive
same,Potency,[6],inactive
same,Potency,[8],inactive
same,Potency,[9],inactive
same,outcome,[10],inactive
same,max response,[11],-9.38% and -5.02% and 4.99%
same,activation,[12],-1.27% (inactive) and -5.37% (inactive) and -5.16% (inactive)
same,activation,[13],-0.362% (inactive) and -4.25% (inactive) and 1.36% (inactive)
same,Potency,[14],39.8 µM (active)
same,activation,[14],-0.995% (inactive) and 0.0962% (inactive)
same,max response,[15],4.62% (inactive) and -1.35% (inactive) and -3.37% (inactive)
same,outcome,[16],inactive
C=CCc1ccc(OC)cc1,Potency,[1],> 92 µM (inactive)
same,Potency,[2],> 92 µM (inactive)
same,Potency,[3],> 92 µM (inactive)
same,"activity change, negative = cytotoxicity",[4],-8.37% (inactive)
same,Potency,[5],inactive
same,Potency,[6],inactive
same,Potency,[7],inactive
same,Potency,[8],inactive
same,Potency,[9],inactive
same,max response,[11],-1.65%
same,activation,[13],-0.38% (inactive)
same,activation,[14],0.798% (inactive)
same,max response,[15],0.294% (inactive)
same,outcome,[16],inactive
CCNC[C@H](O)c1cccc(O)c1,Potency,[17],inactive
same,Potency,AS120,inactive
same,Potency,ATS189,inactive
same,Potency,PC49,inactive
